Composite z-score and z-score data for ten compounds are collected here from PubChem BioAssay.

The source made the active and inactive calls. Unless noted, how the calls were made is not given here.

In test [1] the test system is Wnt5a (protein binding on small-molecule microarray). Kind of test: Wnt5a binders on small-molecule microarray, primary screen, biophysical, 635/667 nm fluorescence (AID 1142).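 Further: fluorescence read at 667 nm with signal to noise per printed feature.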 The note with it: 635 nm fluorescence, higher = more signal.
Test [2] is described as follows: cell viability in Huh7 cells, primary screen, cytotoxicity control for HCV replication inhibitor project, CellTiter-Glo luminescence, basal, 48 h (AID 1143).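 Further: Huh7 hepatoma cells carrying a hepatitis C replication reporter with no stimulus; test concentration not given here.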 The following applies: Huh7 HCV replicon, higher = more signal, called active from +8 up or from −8 down. (In general: Cellular ATP, detected with luciferase, serves as a proxy for viable cell number.)
The nature of test [3]: P. aeruginosa biofilm formation inhibitors, primary screen, PAO1 strain, BacTiter-Glo luminescence, LB-PBS (AID 1144). The note with it: 12 h, higher = more signal.
A short description of test [4]: CREB reporter modulators without forskolin, primary screen, cell-based, PC12, CRE-LacZ reporter, unstimulated (AID 1145). The note with it: no forskolin, luminescence, 4.5 h, higher = more signal, called active from +8 up or from −8 down.
A short description of test [5]: CREB reporter modulators under forskolin, primary screen, cell-based, PC12, CRE-LacZ reporter, forskolin-stimulated (AID 1146).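 Further: PC12 cells with 6xCRE LacZ reporter stimulated by forskolin 10 µM; beta-galactosidase reporter signal reflecting CREB driven transcription.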 The note with it: luminescence, 4.5 h, higher = more signal, called active from +8 up or from −8 down.
Test [6] addresses Streptavidin (Streptomyces avidinii) (UniProt P22629). Kind of test: streptavidin binders on small-molecule microarray, primary screen, artefact control for SMM compound annotation, biophysical, 635/667 nm fluorescence (AID 1147).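 Further: signal reflects streptavidin binding to arrayed compounds as a control protein.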 The following applies: streptavidin binding, higher = more signal.
Test [7] in a line: small-molecule binders of probe aInhba, primary screen, biochemical, small-molecule microarray, 635/667 nm fluorescence (AID 1148).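 Further: score merges 667nm spot fluorescence with signal-to-noise for antibody binding to printed compounds.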 The following applies: higher = more signal.
Test [8] concerns the target Torsin-1A (Homo sapiens) (UniProt O14656). Kind of test: torsin A binders from cell lysate, primary screen, small-molecule microarray, wild-type, 635/667 nm (AID 1149). The following applies: COS7 hTOR1A-WT lysate, 635 nm fluorescence, higher = more signal.
Test [9] shares this target. Kind of test: small-molecule binders of mutant TOR1A in lysate, primary screen, cell lysate, small-molecule microarray, COS7 lysate, 635/667 nm fluorescence (AID 1150).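 Further: score pools 667 nm emission and signal to noise measuring lysate protein binding.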 The note with it: COS7 hTOR1A mutant lysate, 635 nm fluorescence, higher = more signal.
Test [10] relates to Sonic hedgehog protein (Shh). Put plainly: small-molecule binders of Shh protein, primary screen, biochemical, small-molecule microarray, 635/667 nm fluorescence (AID 1151).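 Further: Shh protein binding to compounds spotted on small-molecule microarray slides; score combines spot fluorescence intensity with signal-to-noise across triplicate slides.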 The note with it: small-molecule microarray binding, 635 nm fluorescence; higher = more signal.

Torsin-1A (Homo sapiens), sequence (O14656 whole entry, looked up): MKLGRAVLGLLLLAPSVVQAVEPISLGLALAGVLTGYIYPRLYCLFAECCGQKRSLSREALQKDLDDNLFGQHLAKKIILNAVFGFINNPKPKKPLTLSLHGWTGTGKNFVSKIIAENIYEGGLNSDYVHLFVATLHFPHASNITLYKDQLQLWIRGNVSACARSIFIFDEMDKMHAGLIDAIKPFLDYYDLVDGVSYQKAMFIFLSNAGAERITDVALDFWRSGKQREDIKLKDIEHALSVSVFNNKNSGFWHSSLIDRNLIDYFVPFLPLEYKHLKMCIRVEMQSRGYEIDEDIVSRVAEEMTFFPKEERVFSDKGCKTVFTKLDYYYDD
Streptavidin (Streptomyces avidinii), sequence (P22629 whole entry, looked up): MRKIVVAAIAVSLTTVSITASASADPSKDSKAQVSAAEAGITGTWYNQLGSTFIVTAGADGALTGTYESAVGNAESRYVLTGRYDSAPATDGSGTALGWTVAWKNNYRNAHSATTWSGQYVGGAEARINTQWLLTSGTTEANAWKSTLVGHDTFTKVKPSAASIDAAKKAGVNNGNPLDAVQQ

For `CCCC[C@@H]1C[C@H]1[C@@H](NC(=O)c1ccco1)c1ccc(-c2ccccc2)cc1`, the composite z-score in test [1] was -0.0076; in test [6] it was 0.483; in test [7], 0.033; in the test with Torsin-1A (Homo sapiens) [8], 0.618; in the test with Torsin-1A (Homo sapiens) [9], 0.952; in test [10] it was -0.308. In addition, the z-score in [2] is -2.51 (inactive); in [3] it was 0.0577 (inactive); in test [4] it was 0.766 (inactive); in test [5] it was 0.576 (inactive).

`Cc1ccc(S[C@]2(C(=O)NCCCN(C)C)CC(=O)N(Cc3ccccc3C(F)(F)F)[C@@H]2c2ccc(CO)cc2)cc1`: the composite z-score in [1] is -0.197; in [6] it was -0.0283; in [7], -0.0791; with Torsin-1A (Homo sapiens) [8], -0.544; with Torsin-1A (Homo sapiens) [9], 0.801; in [10], -0.548. For the same compound, the z-score in test [2] was 0.312 (inactive); in [3], 1.08 (inactive); in test [4] it was -0.295 (inactive); in test [5] it was 0.358 (inactive).

As for `COC(=O)C(CC#Cc1ccc2c(c1)[C@]1(C(=O)N2)[C@H](c2ccc(OCCO)cc2)N2[C@H](c3ccccc3)[C@H](c3ccccc3)OC(=O)[C@H]2[C@@H]1C(=O)Nc1nc2ccccc2s1)C(=O)OC`, the composite z-score in [1] was 0.35; in test [6], 1.53; in [7], -0.157; with Torsin-1A (Homo sapiens) [8], 1.36; with Torsin-1A (Homo sapiens) [9] it was 0.414; in test [10], 0.588. Moreover, the z-score in test [2] is -1.68 (inactive); in [3], -1.39 (inactive); in test [4] it was -0.375 (inactive); in [5], 1.33 (inactive).

Take `C=C[C@H](CO[Si](CC)(CC)CC)N(Cc1ccc(OC(C)=O)c(OC)c1)S(=O)(=O)c1ccc(Br)cc1`: the composite z-score in test [1] amounted to 0.157; in test [6], 1.61; in test [7], 0.403; with Torsin-1A (Homo sapiens) [8], 0.837; with Torsin-1A (Homo sapiens) [9], 0.671; in test [10], 1.15. For the same compound, the z-score was -4.96 (inactive) in test [2], 0.451 (inactive) in test [3], -0.263 (inactive) in test [4] and 0.685 (inactive) in test [5].

Consider `[N-]=[N+]=Nc1ccccc1[C@H]1OC(c2ccc(OCCCO)cc2)=N[C@@]1(CCS(=O)(=O)c1ccccc1)C(N)=O`, for which the composite z-score in test [1] was determined as 0.79; in [6], 0.751; in test [7], 0.668; in the test with Torsin-1A (Homo sapiens) [8] it was 0.875; with Torsin-1A (Homo sapiens) [9], 0.356; in [10] it was 0.176. Further, the z-score in test [2] is -1.26 (inactive); in [3], -0.563 (inactive); in test [4], 0.96 (inactive); in test [5], -1.12 (inactive).

Turning to `Oc1ccc2cc[n+](Cc3sc4ccccc4c3Cl)cc2c1`, the composite z-score in test [1] is -0.127; in [6], 0.361; in test [7], -0.12; in the test with Torsin-1A (Homo sapiens) [8], -0.648; in the test with Torsin-1A (Homo sapiens) [9], 0.11; in test [10], 1.53. The z-score in [2] is -0.683 (inactive); in test [3], -0.521 (inactive); in [4], -0.374 (inactive); in [5] it was 0.232 (inactive).

Regarding `COC(=O)c1c(CC[C@@H](CO)NC(=O)NCCn2cc(C3(O)CCCC3)nn2)oc(C(C)=O)c1C(=O)OC`, the composite z-score in test [1] was -0.344; in test [6], 0.102; in [7], -0.203; with Torsin-1A (Homo sapiens) [8], -0.0395; with Torsin-1A (Homo sapiens) [9], 0.105; in test [10], -0.303. Besides, the z-score was -0.177 (inactive) in test [2], 0.699 (inactive) in test [3], 0.978 (inactive) in test [4] and -0.194 (inactive) in test [5].

Take `CC(C)CNC(=O)[C@@]1(Cc2ccccc2I)c2ccccc2C(=O)N(C2CCCCC2)[C@H]1c1ccc(CO)cc1`: the composite z-score in test [1] was 0.705; in test [6], -0.346; in test [7], 0.23; with Torsin-1A (Homo sapiens) [8] it was 0.222; with Torsin-1A (Homo sapiens) [9], 0.551; in test [10] it was 0.187. Further, the z-score in test [2] was -1.71 (inactive); in test [3] it was 0.0484 (inactive); in test [4], -0.206 (inactive); in test [5] it was -0.0769 (inactive).

For `COC(=O)[C@@]1(Cc2ccc(F)cc2)[C@H]2c3cc(C(=O)N(C)C)n(Cc4ccccc4)c3C[C@H]2CN1C(=O)c1ccccc1`, the composite z-score is 0.198 in test [1]; 1.16 in test [6]; 0.218 in test [7]; -0.243 with Torsin-1A (Homo sapiens) [8]; 0.099 in the test with Torsin-1A (Homo sapiens) [9]; 0.0292 in [10]. Moreover, the z-score in test [2] was -2.67 (inactive); in test [3] it was -0.22 (inactive); in test [4], -0.379 (inactive); in [5], 1.42 (inactive).

In the case of `CC#CC(=O)Oc1ccccc1C=CC(=O)OCC`, the composite z-score in [1] was -0.0407; in test [6] it was 0.066; in test [7] it was -0.206; in the test with Torsin-1A (Homo sapiens) [8] it was -0.402; with Torsin-1A (Homo sapiens) [9], 0.222; in [10] it was 0.0449. Also, the z-score in [2] is -1.99 (inactive); in test [3], -1.69 (inactive); in test [4], -0.0696 (inactive); in test [5], 1.7 (inactive).
